From ChEMBL document CHEMBL1961873, “Compounds: GSK PKIS; Assays: Nanosyn kinase panel” (2012)

Biological target: Death-associated protein kinase 1 (Homo sapiens) (UniProt P53355);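 note: each value is a mean inhibition figure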
Conditions: at 1 µM

Chain of Death-associated protein kinase 1 (Homo sapiens) (P53355 whole entry, looked up): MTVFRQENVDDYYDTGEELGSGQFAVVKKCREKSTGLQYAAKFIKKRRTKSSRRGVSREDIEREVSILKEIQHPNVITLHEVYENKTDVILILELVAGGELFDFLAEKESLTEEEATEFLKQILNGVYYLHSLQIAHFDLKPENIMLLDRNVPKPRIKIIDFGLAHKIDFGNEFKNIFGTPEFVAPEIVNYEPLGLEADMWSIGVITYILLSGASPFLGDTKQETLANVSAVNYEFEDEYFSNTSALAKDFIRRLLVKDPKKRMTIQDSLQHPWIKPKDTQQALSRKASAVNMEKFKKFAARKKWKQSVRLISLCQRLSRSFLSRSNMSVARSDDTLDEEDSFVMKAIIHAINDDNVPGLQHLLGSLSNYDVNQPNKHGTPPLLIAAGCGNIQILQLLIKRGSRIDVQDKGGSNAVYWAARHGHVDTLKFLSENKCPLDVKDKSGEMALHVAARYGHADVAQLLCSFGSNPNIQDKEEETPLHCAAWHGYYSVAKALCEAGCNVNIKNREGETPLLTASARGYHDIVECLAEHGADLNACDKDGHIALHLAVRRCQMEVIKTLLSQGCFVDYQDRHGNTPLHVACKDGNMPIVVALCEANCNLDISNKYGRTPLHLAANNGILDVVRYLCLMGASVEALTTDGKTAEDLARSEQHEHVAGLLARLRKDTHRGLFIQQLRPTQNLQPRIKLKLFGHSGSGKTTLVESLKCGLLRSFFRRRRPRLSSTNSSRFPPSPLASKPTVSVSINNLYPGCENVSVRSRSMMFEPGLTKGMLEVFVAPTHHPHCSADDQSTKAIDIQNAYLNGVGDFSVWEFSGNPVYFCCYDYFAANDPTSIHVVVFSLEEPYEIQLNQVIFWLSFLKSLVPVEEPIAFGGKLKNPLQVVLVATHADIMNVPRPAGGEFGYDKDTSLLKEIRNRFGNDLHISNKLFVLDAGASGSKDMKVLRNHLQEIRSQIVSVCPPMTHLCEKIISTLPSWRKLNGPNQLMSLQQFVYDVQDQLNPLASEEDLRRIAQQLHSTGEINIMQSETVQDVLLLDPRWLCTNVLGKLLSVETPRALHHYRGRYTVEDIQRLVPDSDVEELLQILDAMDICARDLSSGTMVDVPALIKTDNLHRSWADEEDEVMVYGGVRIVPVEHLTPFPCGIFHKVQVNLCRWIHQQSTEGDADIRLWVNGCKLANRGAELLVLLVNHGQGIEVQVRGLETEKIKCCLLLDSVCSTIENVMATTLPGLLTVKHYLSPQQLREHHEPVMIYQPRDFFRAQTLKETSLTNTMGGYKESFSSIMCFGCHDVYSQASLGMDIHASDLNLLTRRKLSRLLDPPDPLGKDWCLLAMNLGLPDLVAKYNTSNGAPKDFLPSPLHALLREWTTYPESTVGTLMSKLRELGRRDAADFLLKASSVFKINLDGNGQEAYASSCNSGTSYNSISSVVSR

| Structure (SMILES) | inhibition |
| --- | --- |
| CCc1nn2ncccc2c1-c1ccnc(NC2CC2)n1 | 1.38% |
| COC(=O)c1sc(-n2cnc3cc(OC)c(OC)cc32)cc1OCc1ccccc1C(F)(F)F | 1.94% |
| [O-][S+]1CCN(Cc2ccc(-c3ccc4ncnc(Nc5ccc(OCc6cccc(F)c6)c(Cl)c5)c4c3)o2)CC1 | 6.25% |
| CCn1c(-c2nonc2N)nc2c(C#CC(C)(C)O)ncc(OC3CCNCC3)c21 | 5.68% |
| CC(C)(CO)CNC(=O)c1ccc2c(c1)/C(=N/Nc1ccc(S(N)(=O)=O)cc1)C(=O)N2 | 0.07% |
| CCCN1CCC(c2ccc(Nc3nc(Nc4cc(F)ccc4C(N)=O)c4cc[nH]c4n3)c(OC)c2)CC1 | 50% |
| COc1ccc(-c2cc(-c3c[nH]nc3-c3ccccn3)ccn2)cc1 | 6.22% |
| COc1ccc(-c2cc3c(N)ncnc3o2)cc1 | -3.05% |
| COC(=O)Nc1nc2ccc(S(=O)(=O)c3ccc(NC(=O)Nc4cc(C(F)(F)F)ccc4F)cc3)cc2[nH]1 | 5.43% |
| Fc1ccc(-c2nn3ccccc3c2-c2ccncc2)cc1 | 0.99% |
| CN1CCC(n2cnc(-c3ccc(F)cc3)c2-c2ccnc(N)n2)CC1 | 2.09% |
| COc1cccc(-n2ncc3c(N/N=C/c4ccc(F)cc4)ncnc32)c1 | 5.45% |
| Fc1cccc(COc2ccc(Nc3ncnc4sc(-c5ccco5)cc34)cc2Cl)c1 | 11.1% |
| Fc1ccc(-c2cc(-c3c[nH]nc3-c3ccccn3)ccn2)cc1 | 3.05% |
| CCCN(CCS(C)(=O)=O)Cc1ccc(-c2ccc3ncnc(Nc4ccc(OCc5cccc(F)c5)c(Cl)c4)c3c2)o1 | 8.65% |
| COc1cccc(-c2c[nH]c3c(N/N=C/c4ccncc4)ncnc23)c1 | 11.2% |
| CC1=C(C(=O)Nc2cc(Cl)c3[nH]ncc3c2)C(c2ccc(C(F)(F)F)cc2)CC(=O)N1 (stereo not drawn) | 10% |

| Structure (SMILES) | inhibition |
| --- | --- |
| CS(=O)(=O)CCNCc1coc(-c2ccc3ncnc(Nc4ccc(OCc5ccccc5)cc4)c3c2)c1 | 1.73% |
| CCn1c(-c2nonc2N)nc2cnc(Oc3cccc(NC(=O)c4ccc(N(C)C)cc4)c3)cc21 | 0.59% |
| CNC(=O)c1cc(-c2ccc(F)cc2)cc(-c2ccc(S(=O)(=O)N3CCCC3)cc2)c1N | 9.63% |
| O=S(=O)(CCNCc1ccc(-c2ccc3ncnc(Nc4ccc(OCc5cccc(F)c5)c(Cl)c4)c3c2)o1)c1ccccc1 | 6.96% |
| N#Cc1c(NC(=O)c2ccc(F)cc2)sc2c1CCCC2 | 0.36% |
| CNC(=O)c1cccc(C#Cc2cncnc2Nc2ccc(OCc3cccc(F)c3)c(Cl)c2)c1 | -1.89% |
| CCn1c(-c2nonc2N)nc2c(C#CC(C)(C)O)nc(OC[C@H](N)c3ccccc3)cc21 | 4.82% |
| Nc1ncc(-c2cccc(S(N)(=O)=O)c2)c2scc(-c3ccc(F)c(Cl)c3)c12 | 3.2% |
| c1ccc(COc2ccc(Nc3ncnc4ccc(-c5ccco5)cc34)cc2)cc1 | 0.73% |
| N#Cc1c(NC(=O)CN2CCOCC2)sc2c1CCCC2 | 5.97% |
| NS(=O)(=O)c1ccc(N/N=C2\C(=O)Nc3ccc4ncccc4c32)cc1 | 63% |
| O=C(O[C@H]1CN[C@H](C#Cc2cc3ncnc(Nc4ccc(Cc5ccccc5)cc4)c3s2)C1)N1CCOCC1 | 2.13% |
| CC(=O)Nc1cccc(C#Cc2cncnc2Nc2ccc(OCc3cccc(F)c3)c(Cl)c2)c1 | -5.4% |
| Cc1cccc(Nc2ncc(-c3ccccc3)o2)c1 | 3.39% |
| FC(F)(F)c1cccc(-c2nn3ncccc3c2-c2ccnc(Nc3ccc4c(c3)OCCO4)n2)c1 | 4.46% |
| CCNC(=O)O[C@H]1CN[C@H](C#Cc2cc3ncnc(Nc4ccc(OCc5cccc(F)c5)c(Cl)c4)c3s2)C1 | 3.45% |
| CNC(=O)c1cncc(/C=C/c2ccccc2Cl)c1 | 1.77% |

Biological target: T1, Serine/threonine-protein kinase DCLK2 (Homo sapiens) (UniProt Q8N568);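 note: reported value is the mean percent inhibition of DCAMKL2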
T1 sequence (whole entry): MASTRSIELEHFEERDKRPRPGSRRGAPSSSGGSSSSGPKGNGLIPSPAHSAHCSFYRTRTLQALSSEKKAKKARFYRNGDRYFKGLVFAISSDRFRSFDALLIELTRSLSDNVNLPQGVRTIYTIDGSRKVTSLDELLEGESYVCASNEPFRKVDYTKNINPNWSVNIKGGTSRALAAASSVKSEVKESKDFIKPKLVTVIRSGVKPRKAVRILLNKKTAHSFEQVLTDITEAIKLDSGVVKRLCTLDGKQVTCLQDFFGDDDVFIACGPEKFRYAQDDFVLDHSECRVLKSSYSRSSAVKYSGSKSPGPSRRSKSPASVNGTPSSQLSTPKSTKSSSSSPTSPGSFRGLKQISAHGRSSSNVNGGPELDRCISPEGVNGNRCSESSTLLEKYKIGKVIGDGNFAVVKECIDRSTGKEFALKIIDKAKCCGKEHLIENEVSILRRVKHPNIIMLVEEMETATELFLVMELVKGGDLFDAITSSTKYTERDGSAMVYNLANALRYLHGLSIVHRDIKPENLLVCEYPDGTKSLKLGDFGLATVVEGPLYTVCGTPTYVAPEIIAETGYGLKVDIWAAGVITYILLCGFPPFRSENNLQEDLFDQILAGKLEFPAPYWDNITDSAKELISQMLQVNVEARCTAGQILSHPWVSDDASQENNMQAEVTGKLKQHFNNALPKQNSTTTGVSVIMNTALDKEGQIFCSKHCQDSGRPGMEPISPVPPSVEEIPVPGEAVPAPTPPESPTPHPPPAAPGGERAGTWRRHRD
Conditions: at 0.1 µM

| Structure (SMILES) | inhibition |
| --- | --- |
| CCc1nn2ncccc2c1-c1ccnc(NC2CC2)n1 | -1.54% |
| COC(=O)c1sc(-n2cnc3cc(OC)c(OC)cc32)cc1OCc1ccccc1C(F)(F)F | 2.16% |
| [O-][S+]1CCN(Cc2ccc(-c3ccc4ncnc(Nc5ccc(OCc6cccc(F)c6)c(Cl)c5)c4c3)o2)CC1 | 0.51% |
| CCn1c(-c2nonc2N)nc2c(C#CC(C)(C)O)ncc(OC3CCNCC3)c21 | 0.06% |
| CC(C)(CO)CNC(=O)c1ccc2c(c1)/C(=N/Nc1ccc(S(N)(=O)=O)cc1)C(=O)N2 | 0.04% |
| CCCN1CCC(c2ccc(Nc3nc(Nc4cc(F)ccc4C(N)=O)c4cc[nH]c4n3)c(OC)c2)CC1 | 1.99% |
| COc1ccc(-c2cc(-c3c[nH]nc3-c3ccccn3)ccn2)cc1 | 2.08% |
| COc1ccc(-c2cc3c(N)ncnc3o2)cc1 | -1.82% |
| COC(=O)Nc1nc2ccc(S(=O)(=O)c3ccc(NC(=O)Nc4cc(C(F)(F)F)ccc4F)cc3)cc2[nH]1 | -0.62% |
| Fc1ccc(-c2nn3ccccc3c2-c2ccncc2)cc1 | 1.01% |
| CN1CCC(n2cnc(-c3ccc(F)cc3)c2-c2ccnc(N)n2)CC1 | 0.59% |
| COc1cccc(-n2ncc3c(N/N=C/c4ccc(F)cc4)ncnc32)c1 | 1.07% |
| Fc1cccc(COc2ccc(Nc3ncnc4sc(-c5ccco5)cc34)cc2Cl)c1 | -1.11% |
| Fc1ccc(-c2cc(-c3c[nH]nc3-c3ccccn3)ccn2)cc1 | 1.09% |
| CCCN(CCS(C)(=O)=O)Cc1ccc(-c2ccc3ncnc(Nc4ccc(OCc5cccc(F)c5)c(Cl)c4)c3c2)o1 | 0.95% |
| COc1cccc(-c2c[nH]c3c(N/N=C/c4ccncc4)ncnc23)c1 | 1.17% |
| CC1=C(C(=O)Nc2cc(Cl)c3[nH]ncc3c2)C(c2ccc(C(F)(F)F)cc2)CC(=O)N1 (stereo not drawn) | 3.55% |

| Structure (SMILES) | inhibition |
| --- | --- |
| CS(=O)(=O)CCNCc1coc(-c2ccc3ncnc(Nc4ccc(OCc5ccccc5)cc4)c3c2)c1 | -0.36% |
| CCn1c(-c2nonc2N)nc2cnc(Oc3cccc(NC(=O)c4ccc(N(C)C)cc4)c3)cc21 | 0.41% |
| CNC(=O)c1cc(-c2ccc(F)cc2)cc(-c2ccc(S(=O)(=O)N3CCCC3)cc2)c1N | -1.53% |
| O=S(=O)(CCNCc1ccc(-c2ccc3ncnc(Nc4ccc(OCc5cccc(F)c5)c(Cl)c4)c3c2)o1)c1ccccc1 | 1.44% |
| N#Cc1c(NC(=O)c2ccc(F)cc2)sc2c1CCCC2 | 0% |
| CNC(=O)c1cccc(C#Cc2cncnc2Nc2ccc(OCc3cccc(F)c3)c(Cl)c2)c1 | -9.58% |
| CCn1c(-c2nonc2N)nc2c(C#CC(C)(C)O)nc(OC[C@H](N)c3ccccc3)cc21 | -2.25% |
| Nc1ncc(-c2cccc(S(N)(=O)=O)c2)c2scc(-c3ccc(F)c(Cl)c3)c12 | 0.41% |
| c1ccc(COc2ccc(Nc3ncnc4ccc(-c5ccco5)cc34)cc2)cc1 | -0.98% |
| N#Cc1c(NC(=O)CN2CCOCC2)sc2c1CCCC2 | 2.25% |
| NS(=O)(=O)c1ccc(N/N=C2\C(=O)Nc3ccc4ncccc4c32)cc1 | -1.4% |
| O=C(O[C@H]1CN[C@H](C#Cc2cc3ncnc(Nc4ccc(Cc5ccccc5)cc4)c3s2)C1)N1CCOCC1 | -0.4% |
| CC(=O)Nc1cccc(C#Cc2cncnc2Nc2ccc(OCc3cccc(F)c3)c(Cl)c2)c1 | 2.03% |
| Cc1cccc(Nc2ncc(-c3ccccc3)o2)c1 | -0.51% |
| FC(F)(F)c1cccc(-c2nn3ncccc3c2-c2ccnc(Nc3ccc4c(c3)OCCO4)n2)c1 | 0.29% |
| CCNC(=O)O[C@H]1CN[C@H](C#Cc2cc3ncnc(Nc4ccc(OCc5cccc(F)c5)c(Cl)c4)c3s2)C1 | 1.18% |
| CNC(=O)c1cncc(/C=C/c2ccccc2Cl)c1 | 0.59% |
